This passage reports growth results from PubChem BioAssay (NCI).

Compounds without any hit were thinned out: in the full panel of roughly 83,000, 20% have a hit.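 Method: cells in 96-well plates; compound added at one concentration; 48 h incubation; percent growth measured; values under 10 scored active.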 A number with no mark means an inactive call. Activity calls are given as the source filed them.

For one test, the system named is 786-0 renal. Kind of test: NCI-60 one-dose screen, 48 h (100 = growth as untreated, 0 = no growth, -100 = all killed). To be noted: 10 µM.
On to `N#Cc1ncc(-c2cc(F)c(F)c(F)c2)c(NC2CCCCCC2)n1`, for which the growth is 101%.

Consider `CC/C(C)=C(\C)C(=O)O`, for which the growth was 98.5%.

Regarding `CC(=O)N1N=C(c2ccc(Cl)cc2)CC1c1sc(Cl)nc1Cl` (stereo not drawn), the growth is 84.7%.

Consider `Nc1ncn(C2OC(CO)C(O)C2O)c(=O)n1` (stereo not drawn), for which the growth was 12.2%.

For the compound `Nc1c(C(=O)Nc2cccc(Br)c2)sc2nc3c(cc12)C(O)CCC3` (stereo not drawn), the growth was 45.1%.

Consider `Oc1[nH]c2ccc(Cl)cc2c1/C=c1/ccc2c(c1)N=C(c1cccs1)N=2`, for which the growth was 66.7%.

On to `Clc1cc2c(c(CSc3nc4ccccc4n4cccc34)c1)OCOC2`, for which the growth is 93.4%.

As for `O=C1NC(=O)c2ncccc21`, the growth was 102%.

As for `NC1=NC(=O)C(c2ccccc2)(c2ccccc2)S1`, the growth is 102%.

Take `Cn1c([N+](=O)[O-])cnc1/C=C1\Oc2cc(Cl)ccc2C1=O`: the growth was -6.4% (active).

On to `c1ccc(C(NC2CC3CCC2C3)c2ccccc2)cc1` (stereo not drawn), for which the growth was 97%.

As to `COc1cc(/C=C2\Oc3cc(OCC(=O)c4ccccc4)ccc3C2=O)cc(OC)c1OC`, the growth is -45.9% (active).

Take `CC1(C)Cc2c(sc3ncn4nc(-c5ccc(O)cc5)nc4c23)CO1`: the growth is 74.9%.

Consider `O=C(N/N=C/c1cc2ccccc2c2ccccc12)c1cc(O)c(O)c(O)c1`, for which the growth is 82.6%.

Consider `CCOC(=O)c1ccoc1`, for which the growth is 99.1%.

In the case of `O=[P@@]1(c2ccccc2)O[C@H](COCc2ccccc2)[C@@H](OCc2ccccc2)[C@H](OCc2ccccc2)[C@H]1O`, the growth is 65.3%.

Consider `CN(C)CCN1C(=O)c2cccc3c(-c4ccc5ncn(C6CCCCC6)c5c4)ccc(c23)C1=O`, for which the growth is 19.1%.

Take `CN(C)c1ccc(N=C2C=CC(=O)c3ccccc32)cc1`: the growth was 90.3%.

Regarding `CC(=O)CSC(C)=O`, the growth was 102%.

With `COc1ccc(Nc2ccnc(NCCNc3ccnc4cc(Cl)ccc34)n2)cc1`, the growth is 59.4%.

With `CC(C)(Cl)CCC1=C(Cl)C(=O)c2ccccc2C1=O`, the growth was 101%.

For `CCOCCOCCOCCOCCOCCOCCOCCOCCOCCO` (tested in a mixture with another compound), the growth is 39.3%.

On to `CCCCCCCCCCCCCC[n+]1ccc(C(N)=O)cc1`, for which the growth is -12.1% (active).

Regarding `COc1ccc(-c2nc(-c3nc4ccc(OC)cc4[nH]3)cc3c2[nH]c2ccccc23)cc1`, the growth is 37.4%.

Regarding `COc1ccc(Oc2nc(NC3CCCC3)nc(Sc3ccc(OC)cc3)n2)cc1`, the growth was 79.9%.

`COc1cc2cc3c(nc2cc1OC)CCN3Cc1ccc(NC(=O)Nc2cc(C(F)(F)F)cc(C(F)(F)F)c2)cc1`: the growth was 81.4%.

`CCCCCC(=O)c1ccc(OCCCN2CCN(C(=O)OCC)CC2)cc1`: the growth was 97.5%.

For `COc1ccc(-c2cc(/C=C/C(=O)c3cc(OC)c(OC)c(OC)c3)[nH]n2)cc1OC`, the growth is -57.9% (active).

In the case of `COc1cccc(-c2cc(-c3cccc(NS(C)(=O)=O)c3)nc(N)c2C#N)c1O`, the growth was 49.4%.

The test system of a further test is COLO 205 colon. Described as above. To be noted: 10 µM.
As to `COc1cc2nc(Nc3cccc(NC(C)=O)c3)nc(N)c2cc1OC`, the growth was 109%.

Take `COc1ccc(-c2nc3sc(C4CC4)nn3c2/C=C2/C(=O)Nc3ccc(OC)cc32)cc1`: the growth was 88.5%.

For the compound `Cc1cc(N(CCCNc2ccnc3cc(Cl)ccc23)Cc2cccs2)nc(Cl)n1`, the growth is -37.9% (active).

In the case of `O=C1OCC2=C1C(c1cccc(Br)c1)c1cc3c(cc1N2CCO)CCC3` (stereo not drawn), the growth is -29.1% (active).

For `COc1ccc(/C=C2/CN(C(=O)c3ccc(C)cc3)C/C(=C\c3ccc(OC)cc3)C2=O)cc1`, the growth is 97.6%.

In the case of `Cc1ccc(C(=O)Nc2cccc(F)c2)cc1NC(=O)C1(c2ncnc3[nH]ccc23)CC1`, the growth is 59.1%.

As to `Clc1ccccc1N=Cc1ccc2c(c1)OCO2`, the growth is 109%.

For the compound `CC12O[C@H](C[C@@H](OC(=O)c3ccccc3)[C@H]1O)n1c3ccccc3c3c4c(c5c6ccccc6n2c5c31)C(=O)NC4=O`, the growth is 46.8%.

Turning to `CCN(CC)CCNc1ccc(CO)c2oc3cc(Cl)ccc3c(=O)c12`, the growth was 68.4%.

On to `N#Cc1ncc(-c2cc(F)c(F)c(F)c2)c(NC2CCCCCC2)n1`, for which the growth is 88.5%.

In the case of `CC/C(C)=C(\C)C(=O)O`, the growth was 104%.

Turning to `CC(=O)N1N=C(c2ccc(Cl)cc2)CC1c1sc(Cl)nc1Cl` (stereo not drawn), the growth was 108%.

In the case of `Nc1ncn(C2OC(CO)C(O)C2O)c(=O)n1` (stereo not drawn), the growth was 2.62% (active).

`Nc1c(C(=O)Nc2cccc(Br)c2)sc2nc3c(cc12)C(O)CCC3` (stereo not drawn): the growth is -1.49% (active).

`Oc1[nH]c2ccc(Cl)cc2c1/C=c1/ccc2c(c1)N=C(c1cccs1)N=2`: the growth is 73%.

Regarding `Clc1cc2c(c(CSc3nc4ccccc4n4cccc34)c1)OCOC2`, the growth is 84.1%.

Take `O=C1NC(=O)c2ncccc21`: the growth is 114%.

On to `NC1=NC(=O)C(c2ccccc2)(c2ccccc2)S1`, for which the growth was 117%.

`Cn1c([N+](=O)[O-])cnc1/C=C1\Oc2cc(Cl)ccc2C1=O`: the growth is -52.9% (active).

Regarding `c1ccc(C(NC2CC3CCC2C3)c2ccccc2)cc1` (stereo not drawn), the growth is 103%.

With `COc1cc(/C=C2\Oc3cc(OCC(=O)c4ccccc4)ccc3C2=O)cc(OC)c1OC`, the growth is 146%.

Take `CC1(C)Cc2c(sc3ncn4nc(-c5ccc(O)cc5)nc4c23)CO1`: the growth was 114%.

`O=C(N/N=C/c1cc2ccccc2c2ccccc12)c1cc(O)c(O)c(O)c1`: the growth is 72.7%.

With `CCOC(=O)c1ccoc1`, the growth is 101%.

For `O=[P@@]1(c2ccccc2)O[C@H](COCc2ccccc2)[C@@H](OCc2ccccc2)[C@H](OCc2ccccc2)[C@H]1O`, the growth is 118%.

As to `CN(C)CCN1C(=O)c2cccc3c(-c4ccc5ncn(C6CCCCC6)c5c4)ccc(c23)C1=O`, the growth was 8.59% (active).

For the compound `CN(C)c1ccc(N=C2C=CC(=O)c3ccccc32)cc1`, the growth is 11.8%.

`CC(=O)CSC(C)=O`: the growth was 119%.

Regarding `COc1ccc(Nc2ccnc(NCCNc3ccnc4cc(Cl)ccc34)n2)cc1`, the growth is 38.8%.

With `N=C(N)c1ccc(-c2ccc(-c3cccs3)s2)cc1`, the growth was -96.6% (active).

For the compound `CC(C)(Cl)CCC1=C(Cl)C(=O)c2ccccc2C1=O`, the growth was 84%.

As for `CCOCCOCCOCCOCCOCCOCCOCCOCCOCCO` (tested in a mixture with another compound), the growth was -89.7% (active).

For the compound `CCCCCCCCCCCCCC[n+]1ccc(C(N)=O)cc1`, the growth is -100% (active).

With `COc1ccc(-c2nc(-c3nc4ccc(OC)cc4[nH]3)cc3c2[nH]c2ccccc23)cc1`, the growth is 31.3%.

For the compound `COc1ccc(Oc2nc(NC3CCCC3)nc(Sc3ccc(OC)cc3)n2)cc1`, the growth is 82.2%.

Consider `COc1cc2cc3c(nc2cc1OC)CCN3Cc1ccc(NC(=O)Nc2cc(C(F)(F)F)cc(C(F)(F)F)c2)cc1`, for which the growth was 90%.

`CCCCCC(=O)c1ccc(OCCCN2CCN(C(=O)OCC)CC2)cc1`: the growth is 96.3%.

Take `COc1ccc(-c2cc(/C=C/C(=O)c3cc(OC)c(OC)c(OC)c3)[nH]n2)cc1OC`: the growth is -42.5% (active).

As to `COc1cccc(-c2cc(-c3cccc(NS(C)(=O)=O)c3)nc(N)c2C#N)c1O`, the growth was -6.05% (active).
